This is a sample that favours compounds with a hit; in the whole collection about 3.5% have one here.
mHTT-CaM PPI inh: mHTT-calmodulin interaction abrogation | P42858 | hit rate 3.6% among 190,000 | inhibition, % at 15 µM | AlphaScreen His-mHTT/GST-CaM binding, luminescence
Pf apPOL block: Pf-apPOL DNA polymerase inhibition; Recombinant Pf-apPOL, molecular beacon fluorescence, 1.5 h; inhibition, % at 10 µM; hit rate 0.25% among 210,000; AID 1794808
Numbers stand for hits; – = inactive; · = not tested or not shown; ! = not active in a repeat. Cut-off read from the data, not from the text of the source: active = inhibition above about 50%; inactive = the rest.

SMILES	mHTT-CaM PPI inh	Pf apPOL block
CN(C)c1ccc(C(=O)N2CCC(CCOc3cccc(F)c3)CC2)cc1	–	–
CCc1ccc(NC(=O)CN2C(=O)NC3(CCCCC3)C2=O)cc1	–	–
Cc1cc(O)c(N=Cc2cc3c(cc2[N+](=O)[O-])OCO3)cc1C	70	–
Cc1ccc(S(=O)(=O)Nc2nc(CCC(=O)NCc3ccco3)cs2)cc1	–	–
Cc1ccc2c(c1)nc(-c1ccc(O)cc1)n2Cc1ccc(O)cc1	–	–
O=C(O)CNC(=O)c1ccccc1	–	–
Cc1ccc(C(=O)Oc2ccc3c(c2)OC(=Cc2ccncc2)C3=O)cc1	–	–
COc1ccc(C2=NN(C(=O)CN3CCN(C)CC3)C(c3cccc(F)c3)C2)cc1 (centres undefined)	54	–
Cc1cccc(N2CCN(C(=O)c3ccc(-c4cccnc4)nc3)CC2)c1C	64	–
Oc1ccc(Cl)c2c1NC(c1ccc(Cl)cc1)C1CC=CC21 (centres undefined)	100	–
O=C(NC1CC1)C1CCN(c2nc3ccc(-c4cccc(F)c4)nc3s2)CC1	–	–
Cc1ccc(CNC(=O)N2CCC3(CC2)Nc2ccccc2-n2cccc23)cc1	77	–
Cc1ccc2nc(C)c(NC(=O)c3ccccc3C(F)(F)F)c(=O)n2c1	–	–
O=C(Nc1cccc(-c2cc3ccccc3oc2=O)c1)c1cc([N+](=O)[O-])ccc1Cl	–	–
CC(=O)C1=C(O)C(=O)N(c2cccc(C(=O)O)c2)C1c1ccc(Br)cc1 (centres undefined)	–	–
COc1ccc(-c2ccc(/C=C/c3cc(C(F)(F)F)[nH]c(=O)n3)o2)c([N+](=O)[O-])c1	–	–
COc1ccc(C(=O)N2CCc3c(c(C(=O)NCc4cccc(C)c4)nn3C)C2)cc1	–	–
O=C1NC(=Nc2ccccc2Cl)S/C1=C/c1ccc([N+](=O)[O-])o1	60	–
CS(=O)(=O)c1ccc(Cc2nnc(NC(=O)CSc3ccc(Cl)cc3)o2)cc1	56	–
CCN(CC)Cc1c(O)ccc2c1OC(=Cc1ccc(Br)cc1)C2=O	57.5	–
Cn1nc(C(=O)NCc2ccc(Cl)cc2)c2c1CCN(C(=O)c1c(F)cccc1F)C2	57.9	–
Cc1nc2cccc(-c3cc(-c4ccccc4O)[nH]n3)c2o1	67	–
CCOc1ccc(N2CC(C(=O)NC(C)(C)C)CC2=O)cc1 (centres undefined)	–	–
Cc1cccc(N2CCN(C(=O)c3ccc4nc(-c5ccco5)c(-c5ccco5)nc4c3)CC2)c1C	78.0	–
Cn1ncc([N+](=O)[O-])c1C(=O)NNC(=S)NC1CCCC1	–	·
SMILES	mHTT-CaM PPI inh	Pf apPOL block
NC(=O)c1conc1-c1cccc(Cl)c1	–	–
Cc1ccccc1C(=O)NC1CC2CCC1C2 (centres undefined)	–	–
CCc1ccc(-n2c(SCC(=O)NC(C)CC)nc3n[nH]c(C)c3c2=N)cc1 (centres undefined)	91	–
CC(CN1CCC(C(=O)N2CCCC2)CC1)c1ccccc1 (centres undefined)	–	–
Oc1c(Cl)cc(Cl)cc1C=NNCCc1ccccn1	·	–
COc1ccc(Oc2coc3cc(OCc4cccc(OC)c4)ccc3c2=O)cc1	–	–
COCC(=O)N1CCCC1c1nc2cc(-c3ccc(F)cc3F)ccc2o1 (centres undefined)	–	–
CC(C)n1c(=O)c2c(ncn2Cc2cccc(F)c2)n(-c2ccc(F)cc2)c1=O	–	–
Cc1ccc(OCC(=O)NN)cc1C	–	–
CCCN1C(=O)Cc2cc(C(=O)N3CCN(c4ccc(C)cc4)CC3)ccc21	–	–
O=C(ON=Cc1ccccc1OC(F)(F)F)c1ccsc1	·	–
COCCNc1oc2c(c1-c1cc(OC)c(OC)c(OC)c1)c(=O)oc1ccccc12	–	–
Cc1c(Cl)cccc1S(=O)(=O)N1CCCC(C)(C(=O)NCc2ccc(F)cc2)C1 (centres undefined)	86	–
COc1ccc(O)c(C(=O)CC(=O)c2cccc(C)c2)c1	59	–
COCCCNC(=O)c1cnn2c(C(F)(F)F)cc(-c3ccccc3)nc12	–	–
CSc1cccc(NC(=O)CN2N=NC3C(=O)N(c4ccc(C)cc4)C(=O)C32)c1 (centres undefined)	–	–
Cc1cccc(-c2nocc2CCC(=O)NCc2ccc(F)cc2)c1	–	–
CC1=NOC(=O)/C1=C/c1ccccc1OCc1cccc(Cl)c1	55.0	–
Fc1cccc(Cl)c1CSc1nnc(-c2ccco2)o1	·	–
CSc1ccccc1C(=O)N1CCC(Cn2nc(C)cc2C)CC1	–	–
COc1ccc(OC)c(N=Cc2c(C)[nH]n(-c3ccccc3)c2=O)c1	67	–
O=C(CSc1n[nH]c(-c2ccncc2)n1)c1ccc(O)c(O)c1	84!	–
Cc1cccnc1NC(=O)c1c(O)c2cccc3c2n(c1=O)CCC3	–	–
CSc1nc2ccccc2n1CC(=O)NC(c1ccccc1)c1ccccc1	57	–
O=C(c1ccc(F)cc1)N1CCC(CCNS(=O)(=O)c2cccc3nsnc23)CC1	–	–
CCc1ccccc1-n1c(SCC(=O)Nc2ccccc2Cl)nc2[nH]ncc2c1=O	–	–
